We go through nine compounds from the supplement of paper PMC9262897, “Low-cost anti-mycobacterial drug discovery using engineered E. coli” (Nature Communications, 2022).

Holding throughout (assay): growth (OD600 after 10 h); higher = more growth (less inhibition)
Test [1] deals with E. coli TESEC Alr+ wild-type control. To be noted: compound 0.1 mM; raw OD600 reference: median of DMSO wells 0.241, cell-free background 0.041. As for the experimental part: (§1)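 TESEC Mtb Alr E. coli, or the Alr+ wild-type control, in 384-well plates with Prestwick library compounds at 0.1 mM and 1% DMSO, across arabinose induction levels of 1E3 to 1E7 nM. Growth is read as OD600 after 10 h at 37 °C in triplicate biological replicates.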

For test [2], the system named is E. coli TESEC Mtb Alr. To be noted: compound 0.1 mM. As for the experimental part: as §1
Test [3] deals with E. coli TESEC Mtb Asd. The conditions noted are these: compound 0.1 mM. As for the experimental part: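 TESEC E. coli strains in which the native enzyme is deleted and replaced by arabinose-inducible Mtb Asd, DapB, CysH or TrpD, each grown in its selective medium. Strains were screened against the Prestwick library at 0.1 mM and 1% DMSO in 384-well format at low and high arabinose induction. Growth is read as OD600 after 10 h in triplicate.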

The test system of test [4] is E. coli TESEC Alr+ wild-type control. The conditions noted are these: compound 0.1 mM; raw OD600 reference: median of DMSO wells 0.49, cell-free background 0.052. As for the experimental part:
(§2)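 TESEC Mtb Alr E. coli (ΔaraC ΔtolC ΔentC Δalr ΔdadX, arabinose-inducible Mtb Alr) or the Alr+ wild-type control strain, grown in defined M9-fructose medium without D-alanine in 96-well plates with Prestwick library compounds at 0.1 mM and 1% DMSO. Low Alr induction is 0.1 µM arabinose and high induction is 10 mM arabinose.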

Test [5] has as its system E. coli TESEC Mtb Alr. To be noted: compound 0.1 mM. As for the experimental part: as §2
This is another data set of the same source.

Where [6] appears, read: arabinose 1000 nM, raw OD600 reference: median of DMSO wells 0.294, cell-free background 0.041.
[7] abbreviates: arabinose 10000 nM, raw OD600 reference: median of DMSO wells 0.264, cell-free background 0.041.
Where [8] appears, read: arabinose 100000 nM, raw OD600 reference: median of DMSO wells 0.201, cell-free background 0.041.
Setting [9] is: arabinose 1000000 nM, raw OD600 reference: median of DMSO wells 0.193, cell-free background 0.041.
Where [10] appears, read: arabinose 10000000 nM, raw OD600 reference: median of DMSO wells 0.146, cell-free background 0.041.
Where [11] appears, read: arabinose induction (level): High, raw OD600 reference: median of DMSO wells 0.331, cell-free background 0.041.
Where [12] appears, read: arabinose induction (level): Low, raw OD600 reference: median of DMSO wells 0.417, cell-free background 0.041.
Setting [13] is: arabinose 100 nM, raw OD600 reference: median of DMSO wells 0.413, cell-free background 0.052.
[14] abbreviates: arabinose 10000000 nM, raw OD600 reference: median of DMSO wells […], cell-free background 0.052.

Structures can show the parent of a compound that is named as a salt. ± gives the standard deviation of the averaged measurements.

As for `Cn1c(=O)c2c(ncn2CCO)n(C)c1=O` [Etofylline], the growth in test [1] is 0.254 ± 0.003; in test [2] (setting [6]), 0.283 ± 0.0029; in test [2] (setting [7]) it was 0.276 ± 0.016; in test [2] (setting [8]) it was 0.228 ± 0.011; in test [2] (setting [9]), 0.195 ± 0.0066; in test [2] (setting [10]), 0.145 ± 0.0023. For the same compound, the growth in test [3] (setting [11]) is 0.396 ± 0.053; in test [3] (setting [12]) it was 0.425 ± 0.033; in test [4] it was 0.509 ± 0.055; in test [5] (setting [13]), 0.414 ± 0.0083; in test [5] (setting [14]) it was 0.349 ± 0.0046.

`C#C[C@]1(O)CC[C@H]2[C@@H]3CCC4=Cc5oncc5C[C@]4(C)[C@H]3CC[C@@]21C` [Danazol]: the growth is 0.154 ± 0.027 in test [1]; 0.168 ± 0.026 in test [2] (setting [6]); 0.174 ± 0.022 in test [2] (setting [7]); 0.152 ± 0.012 in test [2] (setting [8]); 0.125 ± 0.0017 in test [2] (setting [9]); 0.152 ± 0.0057 in test [2] (setting [10]). The growth in test [3] (setting [11]) turned out to be 0.295 ± 0.075; in test [3] (setting [12]), 0.277 ± 0.022; in test [4], 0.46 ± 0.05; in test [5] (setting [13]) it was 0.4015 ± 0.0024; in test [5] (setting [14]), 0.309 ± 0.026.

Regarding `COC1=CC(=O)C[C@@H](C)[C@]12Oc1c(Cl)c(OC)cc(OC)c1C2=O` [Griseofulvin], the growth amounted to 0.223 ± 0.0068 in test [1]; 0.2842 ± 0.002 in test [2] (setting [6]); 0.2487 ± 0.002 in test [2] (setting [7]); 0.208 ± 0.021 in test [2] (setting [8]); 0.0853 ± 0.0022 in test [2] (setting [9]); 0.135 ± 0.006 in test [2] (setting [10]). Further, the growth in test [3] (setting [11]) came to 0.241 ± 0.051; in test [3] (setting [12]), 0.385 ± 0.11; in test [4], 0.514 ± 0.041; in test [5] (setting [13]) it was 0.416 ± 0.013; in test [5] (setting [14]), 0.21 ± 0.032.

For the compound `N=C(N)N/N=C/c1c(Cl)cccc1Cl` [Guanabenz acetate], the growth in test [1] came to 0.189 ± 0.012; in test [2] (setting [6]), 0.224 ± 0.0084; in test [2] (setting [7]), 0.2721 ± 0.00092; in test [2] (setting [8]) it was 0.221 ± 0.021; in test [2] (setting [9]), 0.144 ± 0.005; in test [2] (setting [10]) it was 0.168 ± 0.0024. The growth in test [3] (setting [11]) was determined as 0.31 ± 0.039; in test [3] (setting [12]) it was 0.432 ± 0.026; in test [4] it was 0.453 ± 0.026; in test [5] (setting [13]), 0.408 ± 0.0073; in test [5] (setting [14]), 0.318 ± 0.011.

As to `CCCCc1cc2ccccc2c(OCCN(C)C)n1` [Dimethisoquin hydrochloride], the growth in test [1] amounted to 0.177 ± 0.0065; in test [2] (setting [6]), 0.182 ± 0.0035; in test [2] (setting [7]), 0.162 ± 0.0045; in test [2] (setting [8]), 0.199 ± 0.0029; in test [2] (setting [9]) it was 0.0689 ± 0.0025; in test [2] (setting [10]), 0.1567 ± 0.0013. Further, the growth in test [3] (setting [11]) came out at 0.154 ± 0.0042; in test [3] (setting [12]), 0.171 ± 0.015; in test [4], 0.444 ± 0.022; in test [5] (setting [13]), 0.3984 ± 0.0029; in test [5] (setting [14]) it was 0.308 ± 0.011.

Turning to `O=C1NCCN1c1ncc([N+](=O)[O-])s1` [Niridazole], the growth came to 0.0479 ± 0.0055 in test [1]; 0.0513 ± 0.005 in test [2] (setting [6]); 0.0413 ± 0.0019 in test [2] (setting [7]); 0.0452 ± 0.0004 in test [2] (setting [8]); 0.0407 ± 0.00045 in test [2] (setting [9]); 0.0598 ± 0.023 in test [2] (setting [10]). Besides, the growth amounted to 0.0946 ± 0.0021 in test [3] (setting [11]); 0.203 ± 0.07 in test [3] (setting [12]); 0.0563 ± 0.002 in test [4]; 0.119 ± 0.025 in test [5] (setting [13]); 0.0512 ± 0.00072 in test [5] (setting [14]).

With `Cc1c(N)c(=O)n(-c2ccccc2)n1C` [Ampyrone], the growth in test [1] is 0.25 ± 0.0062; in test [2] (setting [6]), 0.289 ± 0.008; in test [2] (setting [7]), 0.267 ± 0.019; in test [2] (setting [8]) it was 0.217 ± 0.02; in test [2] (setting [9]), 0.187 ± 0.0029; in test [2] (setting [10]), 0.146 ± 0.007. Besides, the growth in test [3] (setting [11]) was 0.368 ± 0.033; in test [3] (setting [12]), 0.446 ± 0.01; in test [4], 0.457 ± 0.017; in test [5] (setting [13]) it was 0.414 ± 0.0049; in test [5] (setting [14]) it was 0.3598 ± 0.0033.

With `CC[N+](C)(C)Cc1ccccc1Br` [Bretylium tosylate], the growth in test [1] worked out at 0.253 ± 0.011; in test [2] (setting [6]) it was 0.323 ± 0.02; in test [2] (setting [7]), 0.261 ± 0.0084; in test [2] (setting [8]) it was 0.22 ± 0.0026; in test [2] (setting [9]), 0.1733 ± 0.00021; in test [2] (setting [10]) it was 0.1633 ± 0.00072. Moreover, the growth stood at 0.484 ± 0.032 in test [3] (setting [11]); 0.476 ± 0.018 in test [3] (setting [12]); 0.624 ± 0.021 in test [4]; 0.409 ± 0.015 in test [5] (setting [13]); 0.324 ± 0.017 in test [5] (setting [14]).

For the compound `CN(C)CC/C=C1/c2ccccc2Sc2ccc(Cl)cc21` [Chlorprothixene hydrochloride], the growth amounted to 0.0398 ± 0.0002 in test [1]; 0.0409 ± 0.001 in test [2] (setting [6]); 0.03943 ± 0.00032 in test [2] (setting [7]); 0.04043 ± 0.00038 in test [2] (setting [8]); 0.042 ± 0.0051 in test [2] (setting [9]); 0.0425 ± 0.00068 in test [2] (setting [10]). The growth came out at 0.0468 ± 0.00058 in test [3] (setting [11]); 0.0472 ± 0.0011 in test [3] (setting [12]); 0.157 ± 0.12 in test [4]; 0.41 ± 0.0049 in test [5] (setting [13]); 0.0664 ± 0.0082 in test [5] (setting [14]).
